Assay results from PubChem BioAssay AID431 (Sanford-Burnham Center for Chemical Genomics, 2006).
The whole screen tested about 63,000 compounds, of which about 1,100 (1.7%) were called active. This excerpt belongs to a sample that is enriched for actives. Results with a measured potency or affinity are listed apart. A number with no mark means an inactive call.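 The calls were made as follows: active = compounds whose percent cytotoxicity in the single-dose primary screen, scaled between solvent and toxic-drug controls, exceeds 50; inactive = the rest.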

Experiment: cytotoxicity in KRAS-transformed pancreatic duct cells, primary screen, cell-based, fluorescence, HTS (AID 431);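 also: 0% = DMSO solvent wells and 100% = doxorubicin-treated wells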
Conditions: HPDE-C7K KRASV12 cells, Alamar Blue viability, 48 h; at 10 µM; hits give high values
Compound C=CCNC(=O)c1c(N)n(-c2cccc(S(N)(=O)=O)c2)c2nc3ccccc3nc12 has a cytotoxicity of 8.3%.
With CCOc1cc(C(=O)N2CCc3cc(OC)c(OC)cc3C2)ccc1OC(F)F the cytotoxicity was 89.4% (active).
In the case of C=CCOC(=O)c1[nH]c2c(c1C)C(=O)CC(c1cc(OC)c(OC)c(OC)c1)C2 (configuration not stated), the cytotoxicity is reported as -9.9%.
For COc1ccc(CNC(=O)c2cc(-n3cnnc3)ccc2Cl)cc1, the cytotoxicity was -0.7%.
CCc1nnc(NC(=O)CSc2nnc(CSc3nc(C)cc(C)n3)n2C)s1 showed a cytotoxicity of 10.6%.
For CC[C@H]1OC(=O)C[C@@H](O)[C@H](C)[C@@H](O[C@@H]2O[C@H](C)C[C@H](N(C)C)[C@H]2O)[C@@H](CC=O)C[C@@H](C)C(=O)C=C[C@]2(C)O[C@H]2[C@@H]1C, the cytotoxicity was 76.8% (active).
With COC(=O)/C=C/S(=O)(=O)c1ccc(NC(C)=O)cc1 the cytotoxicity was 58.8% (active).
With COCCN(C(=O)CCC(=O)Nc1cccnc1)C(C(=O)NC1CCCCC1)c1ccccc1 (configuration not stated) the cytotoxicity was -2.1%.
For Cc1ccccc1OCCCC(=O)Nc1ccc(N2CCOCC2)cc1, the cytotoxicity was 1.2%.
With O=C(Nc1ccc(F)c(Cl)c1)c1ccc2c(=O)n3c(nc2c1)CCCCC3 the cytotoxicity was -3.7%.
COc1cc(C2C(C#N)=C(N)Oc3cc(C)oc(=O)c32)cc2c1OCO2 (configuration not stated) showed a cytotoxicity of -4.3%.
With CCOC(=O)c1nnn(-c2nonc2N)c1CSc1ccccn1 the cytotoxicity was -3.2%.
Cc1ccc(CNC2=NCCCCC2)n1C gave a cytotoxicity of 0.1%.
Work on CCC(C)NC(=O)CN(c1ccc2c(c1)OCO2)S(=O)(=O)c1c(C)n[nH]c1C (configuration not stated) yielded a cytotoxicity of 3.1%.
In the case of CCc1ccc2oc(-c3cc(N)ccc3O)nc2c1, the cytotoxicity is reported as 7.1%.
With Cc1ccc2c(COC(=O)c3cnc(C)cn3)cc(=O)oc2c1 the cytotoxicity was 4.8%.
In the case of CCOC(=O)c1ccc(NC(=O)CCc2nc(-c3ccccc3Cl)no2)cc1, the cytotoxicity is reported as 76.1% (active).
In the case of CCOc1ccc(NC(=O)c2cccc(-n3cnnn3)c2)cc1, the cytotoxicity is reported as -18%.
In the case of COc1ccccc1-c1nnc(NC(=O)c2ccc(S(=O)(=O)N(C)Cc3ccccc3)cc2)o1, the cytotoxicity is reported as 64.9% (active).
With O=C(O)CCCNS(=O)(=O)c1cccs1 the cytotoxicity was 8%.
Work on O=C(Cn1c(=O)sc2ccccc21)NCCOc1ccccc1F yielded a cytotoxicity of -11.5%.
Work on COc1ccc(CCNS(=O)(=O)c2ccc3c(c2)OCCO3)cc1OC yielded a cytotoxicity of -28.8%.
Compound CCOC(=O)c1[nH]nc(C(=O)c2ccc(Br)cc2)c1O has a cytotoxicity of 5.4%.
In the case of COc1ccc(-c2nsc3c(N4CCN(S(=O)(=O)c5ccccc5)CC4)ncnc23)cc1, the cytotoxicity is reported as 56.4% (active).
Cn1c(=O)[nH]c(=O)c2c1nc(CN1CCN(c3cccc(Cl)c3)CC1)n2Cc1ccccc1Cl showed a cytotoxicity of 2.2%.
For COc1cc(NS(=O)(=O)c2ccc(OC)c(C)c2C)c(OC)cc1Cl, the cytotoxicity was 64.1% (active).
Work on CCn1cc(C(=O)N=c2sc3ccccc3n2C)c(=O)c2ccc(C)nc21 yielded a cytotoxicity of -2%.
Work on Cc1c(NCc2nc3ccccc3[nH]2)c(=O)n(-c2ccccc2)n1C yielded a cytotoxicity of -7.6%.
Cn1nnc2cc(C(=O)NC(C)(C)C)ccc21 gave a cytotoxicity of 3.4%.
Compound CC1(C)CNC(=O)c2sc(NC(=O)CN3CCOCC3)nc2C1 has a cytotoxicity of 0.1%.
For CCN(CC)CCCOc1nc(C)nc2c1oc1ccccc12, the cytotoxicity was 9.8%.
Compound CCOC(=O)c1c(C)[nH]c(C(=O)CN2C(=O)NC(C)(c3ccc(C)cc3)C2=O)c1C (configuration not stated) has a cytotoxicity of 29.2%.
Cc1[nH]c(=O)[nH]c1CN1CCCCC1 showed a cytotoxicity of -10.3%.
CCCCn1c(NC(=O)CC)c(C#N)c2nc3ccccc3nc21 showed a cytotoxicity of -5.1%.
In the case of Cc1cc(-c2ccccc2)c(C#N)c(SCC(N)=O)n1, the cytotoxicity is reported as 0.4%.
CC(=O)c1sc(NC(=O)C=C(C)C)nc1C gave a cytotoxicity of -0.4%.
Compound COc1cc2[nH]c(=O)n(CCCCCC(=O)NCCCN3CCC(C)CC3)c(=O)c2cc1OC has a cytotoxicity of -6.7%.
In the case of Cc1cc2cc(CN(Cc3ccc4c(c3)OCO4)Cc3nnnn3C3CCCC3)c(=O)[nH]c2cc1C, the cytotoxicity is reported as 2.4%.
With CCOC(=O)C1CCN(C(=O)CCn2c(=O)[nH]c3ccccc3c2=O)CC1 the cytotoxicity was -4.8%.
Work on CC(C)c1nnc(NC(=O)c2c(O)c3cccc4c3n(c2=O)CCC4)s1 yielded a cytotoxicity of 49.4%.
In the case of Cc1ccc2c(CC(=O)NCc3ccco3)coc2c1C, the cytotoxicity is reported as 73.2% (active).
With Cc1ccc(C2C=C(c3ccccc3OC(F)F)Nc3ncnn32)cc1 (configuration not stated) the cytotoxicity was -1.8%.
In the case of CCC1CCCCN1c1nc(-c2cccc(OC)c2O)nc2ccccc12 (configuration not stated), the cytotoxicity is reported as 8.3%.
COC(=O)C(NC(C)=O)(Nc1ccc(Br)cn1)C(F)(F)F (configuration not stated) showed a cytotoxicity of 2.3%.
In the case of CCS(=O)(=O)c1nnnn1-c1ccccc1S(C)(=O)=O, the cytotoxicity is reported as 36.8%.
In the case of COc1ccc(-c2nc(N)ncc2Oc2ccccc2Br)c(O)c1, the cytotoxicity is reported as 3.7%.
In the case of Cc1cc(C)c2nc(SCC#N)cc(C)c2c1, the cytotoxicity is reported as 15.7%.
